A number with no mark means an inactive call. Activity calls are given as the source filed them. The call rests on the fitted dose curve; in most records, active means well fitted curve in the direction sought with a large enough effect in the repeat runs; inconclusive means weak or mixed curves; inactive means flat fitted curve, though single readings scatter.
experiment: qHTS assay to test for compound auto fluorescence at 590 nm (red) in HepG2 cell free culture (AID 720684); settings: cell-free medium autofluorescence, red 540/590 nm; series mostly up to 91.3 µM
Description: U.S. Tox21 Program National Center for Advancing Translational Sciences [NCATS] NIH Chemical Genomics Center [NCGC] U.S. Environmental Protection Agency [EPA] National Institutes of Environmental Health Sciences [NIEHS] National Toxicology Program [NTP] U.S. Food and Drug Administration [FDA] Tox21 Assay Overview: Compound auto fluorescence often interferes with screening of the compound library against various biological targets and signaling pathways. Some of these compounds may have fluorophoric properties. Such properties may interfere with the assay outputs resulting in false positives and/or negatives. To decrease such complications and ensure the compound activities are relevant in terms of biological response, the Tox21 10K compound library was screened for auto fluorescence. From the fluorophores used as reporter signals in our screening assays, the auto fluorescence equivalencies of compounds against three fluorophores have been evaluated: Triamterene, Fluorescein and Rose Bengal sodium for blue, green and red fluorescence, respectively. The fluorescence intensities were measured using Excitation/Emission wavelengths at 405/460nm, 485/535nm and 540/590nm for blue, green and red labels, respectively. This assay includes the red fluorescence data.
Tox21 Assay Protocol Summary: 5 uL of culture medium (MEM containing 10% FBS) per well was dispensed into black wall/clear bottom 1536-well plates using a Multidrop Combi Dispenser (ThermoFisher Scientific, Waltham, MA). After 23 nL compound or DMSO vehicle was transferred into assay plate by a pintool work station (Kalypsys, San Diego, CA), fluorescence intensities in the assay plates were measured by an Envision (PerkinElmer, Shelton, CT) plate reader using three labels for measuring blue, green and red fluorescence at […] 460, 535 and 590nm respectively.
On the % scale 0 is the no-effect control and ±100 the full control effect.

Row | Structure (SMILES) | outcome | fluorescence, % of Rose Bengal
1 | [CH3][Hg][Cl] | inactive | 
2 | C[C@]12CC[C@H]3[C@@H](CCC4=CC(=O)CC[C@@]43C)[C@@H]1CC[C@@H]2O | inactive | 
3 | CCC(C)(C)C(=O)OC1=C(c2ccc(Cl)cc2Cl)C(=O)OC12CCCCC2 | inactive | 
4 | O=C(CCl)C(Cl)Cl | inactive | 
5 | O=C(O)COc1nc(Cl)c(Cl)cc1Cl | inactive | 
6 | CN(C)CCc1c[nH]c2ccc(O)cc12 | inactive | 
7 | CNC(C)Cc1ccc2c(c1)OCO2 (stereo not given) | inactive | 
8 | COC12CC[C@@]3(C[C@@H]1C(C)(O)C(C)(C)C)[C@H]1Cc4ccc(O)c5c4[C@@]3(CCN1CC1CC1)[C@H]2O5 (stereo not given in full) | inactive | 
9 | C=CC(=O)OCCCCOC(=O)C=C | inactive | 
10 | CC1CCC(C(C)C)C(OC(=O)c2ccccc2N)C1 (stereo not given) | inactive | 
11 | Cc1cc(C)cc(OP(=O)(Oc2cc(C)cc(C)c2)Oc2cc(C)cc(C)c2)c1 | inactive | 
12 | Oc1cc(Cl)c(Cl)c(Cl)c1 | inactive | 
13 | O=[N+]([O-])c1cc(C(F)(F)F)c(Cl)c([N+](=O)[O-])c1Cl | inactive | 
14 | CCCCCCCCCCCCBr | inactive | 
15 | ClC1=C(Cl)C2(Cl)C3C(Cl)C(Cl)CC3C1(Cl)C2(Cl)Cl (stereo not given) | inactive | 
16 | CC1(c2ccc(Oc3ccccc3)cc2)OC(=O)N(Nc2ccccc2)C1=O (stereo not given) | inactive | 
17 | Clc1ccc(CSC(Cn2ccnc2)c2ccc(Cl)cc2Cl)cc1 (stereo not given) |  | -0.065% [at 18.6 µM]
18 | CN(C)C1CSSSC1 | inactive | 
19 | CC(=O)C(Cl)(Cl)Cl | inactive | 
20 | O=C(O)c1cc[c]([Hg][Cl])cc1 | inactive | 

Row | Structure (SMILES) | outcome | fluorescence, % of Rose Bengal
21 | BrC(Br)Br | inactive | 
22 | O=[N+]([O-])O.O=[N+]([O-])O.[Cd] | inactive | 
23 | O=C/C(Cl)=C(/Cl)C(=O)O | inactive | 
24 | Clc1ccc(-c2ccc(Cl)c(Cl)c2Cl)c(Cl)c1Cl | inactive | 
25 | O=c1[nH]c2ccccc2n1CCCN1CCC(n2c(=O)[nH]c3cc(Cl)ccc32)CC1 | inactive | 
26 | CCOC(=O)CC(=O)CCl | inactive | 
27 | CCOCCOC(C)=O | inactive | 
28 | CN(C)C(=S)[S-].CN(C)C(=S)[S-].[Cu+2] |  | 0.0949% [at 18.6 µM]
29 | Clc1ccc(C(c2ccc(Cl)cc2)C(Cl)(Cl)Cl)cc1 | inactive | 
30 | CC(=O)/C=C/c1ccc2c(c1)OCO2 | inactive | 
31 | O=C(O)C1C2CCC(O2)C1C(=O)O (stereo not given) | inactive | 
32 | CC(C)(O)c1cnn2c(-c3ccc(F)c(-c4c(F)cccc4C#N)c3)cnc2n1 | inactive | 
33 | Oc1ccc(C(c2ccc(O)cc2)(C(F)(F)F)C(F)(F)F)cc1 | inactive | 
34 | Clc1ccc(CO/N=C(\Cn2ccnc2)c2ccc(Cl)cc2Cl)c(Cl)c1 | inactive | 
35 | C[C@]12CC[C@@H]3c4ccc(OC(=O)N(CCCl)CCCl)cc4CC[C@H]3[C@@H]1CC[C@@H]2O | inactive | 
36 | CC(C)OC(=S)S | inactive | 
37 | CC(C)OS(C)(=O)=O | inactive | 
38 | Clc1ccc(C(Cl)(Cl)Cl)c(Cl)c1 | inactive | 
39 | COP(=S)(OC)Oc1cc(Cl)c(Br)cc1Cl | inactive | 
40 | Oc1c(Br)c(Br)c(Br)c(Br)c1Br | inactive | 

Source: PubChem BioAssay (Tox21)
